Compounds with a hit are over-represented: about 1.1% of the library has one in this group of screens.
HTR5A inv ctr – HTR5A inverse agonism, opioid heterodimer counter-screen; inhibition, % at 9.3 µM; HTR5A cell line, luminescence; 340,000 compounds, 0.083% hits; AID 504634; P47898; in the data active = inhibition mostly above about 23%, no sharp cut-off; inactive = mostly below about 18%;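 also: 0% = cells with DMSO and 100% = no-cell wells with DMSO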
OPRM1-OPRD1 inv – inverse agonist of human OPRM1-OPRD1 heterodimerization; P35372+P41143; cell-based MOR-DOR heterodimer luminescence, inverse agonism; inhibition, % at 9.3 µM; 340,000 compounds, 0.21% hits; in the data active = inhibition above about 22%, passing the limit was not always enough;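 also: 0% = cells with DMSO and 100% = wells without cells with DMSO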
HTR5A ag ctr – counter-screen for OPRM1-OPRD1 agonists: human HTR5A agonism; P47898; HTR5A agonist assay, luminescence, cell-based; activation, % at 9.3 µM; 340,000 compounds, 0.61% hits; AID 504692; in the data active = activation mostly above about 9.5%, no sharp cut-off; inactive = mostly below about 7.6%;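 also: 0% = cells with vehicle only and 100% = reference agonist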
MOR-DOR ag-1 – OPRM1-OPRD1 heterodimerization agonism; P35372+P41143; cells, luminescence; activation, % at 9.3 µM; 340,000 compounds, 0.3% hits; AID 504326;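 also: 0% = vehicle-treated cells and 100% = reference agonist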
MOR-DOR ag-2 – opioid heterodimer agonism, HTR5A counter-screen | shares compounds with HTR5A ag ctr | U2OS counter-screen cells, complementation luminescence, 3 h | activation, % at 9.3 µM | 800 compounds, 13% hits | AID 504913
HTR5A ag conf – HTR5A (human) agonism, confirmation. shares compounds with HTR5A ag ctr. HTR5A agonist cell assay, luminescence. activation, % at 9.3 µM. 800 compounds, 17% hits. AID 504915; in the data active = activation above about 17%;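 also: 0% = cells with vehicle only and 100% = full reference agonist response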
Active calls of the source: *; nt = no result given; ! = not confirmed by another sample. Rule as the data show it, unless noted: active = activation above about 18%; inactive = the rest.

SMILES	HTR5A inv ctr	OPRM1-OPRD1 inv	HTR5A ag ctr	MOR-DOR ag-1	MOR-DOR ag-2	HTR5A ag conf
CC(=O)OCC(=O)C1CCC2C3CC=C4CC(O)CCC4(C)C3CCC12C (configuration not stated)	4	6	1	-1	nt	nt
CC(C)(C)c1cc(C(=O)NNc2cc(C(F)(F)F)ccc2Cl)n(Cc2ccccc2)n1	15	-89	18*	18	12	16
COc1ccc(S(=O)(=O)N(CC(=O)NCc2ccco2)c2ccccc2OC)cc1	3	8	17*	-1	3	2
O=S1(=O)CCC(n2ncc3c2/C(=C/c2ccccc2)CC3)C1 (configuration not stated)	2	12	-1	-3	nt	nt
CC1Oc2ccccc2OC1C(=O)Nc1ccccn1 (configuration not stated)	-23	14	1	-2	nt	nt
CCOC(=O)C1(Cc2cccc(OC)c2)CCN(Cc2cccn2-c2nccs2)CC1	-14	-24	-2	5	nt	nt
Cc1cccc(C)c1N(CC(=O)NCc1ccc(F)cc1)C(=O)c1csnn1	-2	-11	1	2	nt	nt
Cc1ccc(Oc2nc(C(F)(F)F)nc3ccccc23)cc1	9	-10	-4	2	nt	nt
CCCNC(=O)C(Cc1cccc(OC)c1)NC(=O)c1ccc(C#N)cc1 (configuration not stated)	-4	13	-4	-2	nt	nt
CC(C)N(C(=O)COC(=O)c1ccccc1C(=O)c1ccc(Cl)c([N+](=O)[O-])c1)C(C)C	-15	7	-2	-1	nt	nt
CCOc1ccccc1C1c2[nH]c3ccccc3c2C[C@H]2C(=O)N(C3CCN(Cc4ccccc4)CC3)CC(=O)N12 (some centres not stated)	1	5	0	-1	nt	nt
Cc1cc(NS(=O)(=O)c2ccc(NC(=O)COc3ccc(Cl)cc3Cl)cc2)no1	-47	16	20*	-3	4	8
CCOC(=O)C1(Cc2ccccc2)CCN(Cc2cn(CC(=O)OC)c3ccccc23)CC1	20	0	-3	0	nt	nt
CCOC(=O)N1CCN(C(=O)CCC(=O)N2CCOc3ccc(C)cc32)CC1	-51	8	21*	-2	4	-2
CCCCC1(Br)C(=O)N(c2ccccc2)N(c2ccccc2)C1=O	-42	23	16*	-6	1	0
CNc1ccccc1C(=O)OCC(=O)c1ccc(F)cc1	15	19	-5	-4	nt	nt
CC(C)CN(C(=O)CC1OC(=O)c2ccccc21)c1c(N)n(Cc2ccccc2)c(=O)[nH]c1=O (configuration not stated)	-5	16	2	-3	nt	nt
COc1ccc2[nH]c3c(c2c1)CCNC3C1CC=C(C)CC1 (configuration not stated)	-51	-7	34*	1	5	51*
COc1ccc(OC)c(C=Nc2ccccc2-c2nc3ccccc3[nH]2)c1	25	-1	5	0	nt	nt
Cc1nc(NC(=O)CSc2ccc(-c3nc4ccccc4[nH]3)cn2)sc1C	-21	-42	17*	6	3	3
CCOc1ccc(C(=O)Nc2ccc(NC(=O)c3ccco3)c(Cl)c2)cc1Br	-83	-84	19*	16	40*	4
CC(=O)c1cccc(N2C(=O)Nc3ccccc3N2O)c1	1	9	1	-1	nt	nt
O=C(COc1ccc(-c2ccccc2)cc1)N/N=C/c1cc(O)ccc1Br	-21	-26	22*	4	255*	-2
NC1=NC(=O)/C(=C/c2cn(Cc3ccccc3)c3ccccc23)S1	-19	-20	16*	4	1	17*
COc1ccc(C(=O)NCCc2c[nH]c3ccc(OC)cc23)cc1	-11	12	3	-3	nt	nt
CCCCCCCCCCCCCCCC[n+]1ccc(/C=N/O)cc1	-40	-24	26*	5	16	9
Nn1c(SCc2nc3ccccc3[nH]2)nnc1C1CCCCC1	7	9	-2	-2	nt	nt
O=C(NCCc1c[nH]c2ccccc12)C(=O)NCC1OCCCN1S(=O)(=O)c1cc(F)ccc1F (configuration not stated)	-151	14	36*	-3	-1	-11
O=c1[nH]c(C2CCN(S(=O)(=O)c3ccccc3C(F)(F)F)CC2)nc2c1nnn2Cc1ccccc1	-47	-21	16*	3	0	5

Assay outcomes (PubChem BioAssay)
